In PubChem BioAssay (NCI):
The panel holds about 83,000 compounds, 20% with a hit somewhere; the sample as a whole holds those more often.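 Cell lines were cultured in 96-well plates, exposed to a single compound concentration, and assessed for percent growth 48 hours later.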 A number with no mark means an inactive call. Calls of active or inactive are those of the source. How the source made its calls: active means growth percent below 10; inactive means the rest.

Each compound was assayed on HL-60(TB) leukemia (assay: NCI-60 one-dose screen, 48 h (100 = growth as untreated, 0 = no growth, -100 = all killed)). Details: 10 µM unless noted.

SMILES	growth
C[C@H]1C=C(C[C@@H](O)CC#CC#CCCCCC[C@@H](O)[C@H]2CCC(=O)O2)C(=O)O1	99.1%
C/C(Cc1ccc(Cl)cc1)=C(\c1ccc(OCCN2CCCCCC2)cc1)c1ccc(OC(=O)C2CCCCC2)cc1	17.6%
CCN(CC)CCN1C(=O)c2c(c3c4ccccc4[nH]c3c3ccc4ccccc4c23)C1=O	-23.7% (active)
